This is part of a sample that, as a whole, favours compounds with a hit. Of some 83,000 tested, about 20% had one in any assay.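 In brief: 96-well plates, 48 h treatment, single concentration, percent growth endpoint.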 Unmarked numbers belong to inactive results. Active and inactive are the calls of the source. How the source made its calls: active means growth percent below 10; inactive means the rest.

Among the data in PubChem BioAssay (NCI) are growth values, retold here.

Common to all, as to experiment: NCI-60 one-dose screen, 48 h (100 = growth as untreated, 0 = no growth, -100 = all killed)
Settings in all cases: 10 µM unless noted

The subject of experiment [1] is SR leukemia.
Experiment [2] has as its system RPMI-8226 leukemia.
Experiment [3] concerns OVCAR-8 ovarian.
For experiment [4], the system named is OVCAR-5 ovarian.
Experiment [5] has as its system OVCAR-4 ovarian.
Experiment [6] has as its system SK-OV-3 ovarian.
Experiment [7] has as its system IGROV1 ovarian.
In experiment [8] the test system is OVCAR-3 ovarian.
In experiment [9] the test system is HS 578T breast.
The subject of experiment [10] is NCI/ADR-RES ovarian.
Experiment [11] has as its system T-47D breast.
Experiment [12] concerns BT-549 breast.
For experiment [13], the system named is SW-620 colon.
Experiment [14] relates to MCF7 breast.
Experiment [15] deals with HCT-116 colon.
In experiment [16] the test system is HCC-2998 colon.
In experiment [17] the test system is KM12 colon.
Experiment [18] deals with MDA-MB-435 melanoma.

Regarding `Nc1nc(N)c2nc3c(nc2n1)CCCCCCCCCC3`, the growth in experiment [1] was 32.2%; in experiment [2] it was 85.6%; in experiment [3], 39.9%; in experiment [4] it was 69.4%; in [5], 61.9%; in [6] it was 78.9%. Moreover, the growth was 37.1% in [7]; 81.9% in experiment [8]; 72.6% in experiment [9]; 52.9% in experiment [10]; 82.1% in experiment [11]; 74.5% in [12]. Besides, the growth is 34.3% in [13]; 46.2% in [14]; 21.4% in experiment [15]; 39.2% in experiment [16]; 61.4% in [17].
With `OCC12CCCC(CO)(COC1)C2O` (stereo unspecified), the growth is 116% in experiment [1]; 103% in experiment [2]; 109% in experiment [3]; 106% in experiment [4]; 104% in experiment [5]; 102% in [6]. Besides, the growth in experiment [7] is 116%; in experiment [8], 117%; in experiment [9] it was 115%; in experiment [10] it was 97.3%; in [11], 101%; in experiment [12], 105%. The growth was 97.1% in experiment [13]; 106% in experiment [14]; 100% in experiment [15]; 100% in experiment [16]; 107% in experiment [17].
In the case of `Cc1ccc2oc(=O)cc(-c3sc(N4CCCCC4)nc3-c3ccccc3)c2c1`, the growth in [1] was 77.3%; in experiment [2] it was 99.9%; in experiment [3], 98.4%; in experiment [4], 102%; in experiment [5], 92.4%; in [6] it was 86.9%. For the same compound, the growth in [7] was 59.9%; in experiment [8], 97.2%; in experiment [9] it was 96.7%; in [10], 98.4%; in experiment [11], 76.8%; in [12], 91.2%. Further, the growth in experiment [18] was 103%; in experiment [13], 96.5%; in [14] it was 70.5%; in experiment [15], 89%; in experiment [16] it was 99.3%; in experiment [17], 94.8%.
Consider `COc1cccc(-c2nn(-c3ccccc3)cc2-c2ccnc(NCCNS(=O)(=O)c3cccc(F)c3)c2)c1`, for which the growth was 9.17% (active) in experiment [1]; 23.7% in [2]; 20.2% in experiment [3]; 64.9% in [4]; 31.1% in experiment [5]; 46.6% in experiment [6]. The growth is 38% in [7]; 40.4% in experiment [8]; 40.2% in [9]; 22.1% in [10]; 6.41% (active) in [11]; 46.9% in experiment [12]. The growth was 20% in experiment [18]; 46% in experiment [13]; 14.1% in experiment [14]; 21.4% in experiment [15]; 19.6% in experiment [17].
In the case of `Cn1cc(-c2csc(-c3cn(CCCN4CCCCC4)c4ccc(F)cc34)n2)c2cccnc21`, the growth was 65.9% in experiment [1]; 69.2% in experiment [2]; 95.3% in [3]; 91.8% in [4]; 92.8% in experiment [5]; 99.3% in [6]. Moreover, the growth in experiment [7] is 85.2%; in experiment [8], 93.2%; in [9], 82.5%; in [10], 89.5%; in [11], 92%; in [12], 71.3%. The growth in experiment [18] is 71.3%; in experiment [13], 89.7%; in experiment [14], 78.6%; in experiment [15], 88.2%; in experiment [17], 94%.
`Cn1cc(-c2csc(-c3cn(CCN)c4ccc(F)cc34)n2)c2cccnc21`: the growth in experiment [1] was 2.79% (active); in experiment [2], 67.9%; in [3], 72.1%; in experiment [4] it was 80.2%; in [5] it was 54.6%; in [6], 78%. For the same compound, the growth is 39.6% in experiment [7]; 84.1% in experiment [8]; 77.9% in experiment [9]; 78.3% in experiment [10]; 19% in experiment [11]; 89.1% in experiment [12]. Moreover, the growth was 53.5% in experiment [18]; 52.6% in experiment [13]; 36.2% in [14]; 77.1% in [15]; 47.7% in [17].
As to `Nc1c(C(=O)Nc2cccc(Cl)c2)sc2ncc(Cl)cc12`, the growth in experiment [1] was 66.3%; in experiment [2] it was 75%; in experiment [3] it was 81.9%; in experiment [4] it was 88.8%; in [5] it was -4.92% (active); in [6] it was 81%. In addition, the growth is 79.5% in experiment [7]; 71.4% in experiment [8]; 49.6% in [11]; 68.8% in [12]; 77.5% in experiment [18]; 66.6% in experiment [13]. The growth in experiment [14] was 84%; in [15], 19.6%; in experiment [16] it was 78.2%; in experiment [17], 63.3%.
Regarding `COc1ccc(-c2cc(-c3cccs3)n(N=O)c(=O)c2C#N)cc1`, the growth in experiment [1] is 114%; in experiment [2] it was 88.4%; in experiment [3], 97.4%; in experiment [4], 94.4%; in experiment [5] it was 100%; in [6], 105%. Further, the growth in experiment [8] was 123%; in experiment [9] it was 101%; in experiment [10] it was 102%; in experiment [11], 97.4%; in experiment [12], 104%; in [18], 125%. Besides, the growth in [13] was 112%; in [14] it was 95.8%; in [15], 105%; in [16], 112%; in experiment [17] it was 109%.
